Pf Dd2 inh = blocks growth of Plasmodium falciparum Dd2 parasites | activity change, % at 10 µM | P. falciparum Dd2 growth, SYBR Green, 72 h; stronger effect = lower value | 2.3% of 94,000 active; in the data active = activity change below about -80%
C diff growth = C. difficile growth inhibition; Clostridium difficile clinical isolate growth, OD600, 24 h; stronger effect = lower value; growth activity, negative = inhibition, % at 16 µg/mL (by protocol); 0.25% of 86,000 active; AID 1259249;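 active = mean growth activity at or below -80% and every replicate also at or below -80%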;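 also: 0% = DMSO wells and -100% = levofloxacin 16 µg/mL wells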
* hit, by the source's call; u = inconclusive; x = no result given; ! = not active in a repeat. Hits are enriched below; roughly 2.4% of the tested compounds scored in any of these assays.

SMILES | Pf Dd2 inh | C diff growth
C[C@@H]1CCCCO[C@H](CN(C)C(=O)Nc2ccc(C(F)(F)F)cc2)[C@H](C)CN([C@H](C)CO)C(=O)c2cc(NC(=O)Nc3ccc(F)cc3)ccc2O1 | -81* | 5
C[C@H](CO)N1C[C@H](C)[C@@H](CN(C)C(=O)Nc2ccccc2C(F)(F)F)OCc2ccccc2-c2c(n(C)c3ccccc23)C1=O | -30 | 66
C[C@H]1CN([C@@H](C)CO)C(=O)c2cc(C#CC3CC3)cnc2O[C@H]1CN(C)S(=O)(=O)c1cccc(F)c1 | -22 | x
CCCNC(=O)N1C[C@@H](O)COC[C@@H]2O[C@@H](CC(=O)NCCCN3CCOCC3)CC[C@H]21 | 10 | 0
CN1C(=O)c2cc(NC(=O)c3cnccn3)ccc2OC[C@@H]2O[C@H](CC(=O)O)CC[C@H]21 | -4 | 4
COc1ccc(S(=O)(=O)N(C)C[C@H]2OCCCC[C@@H](C)Oc3ccc(NC(=O)NC4CCCCC4)cc3C(=O)N([C@@H](C)CO)C[C@H]2C)cc1 | -61 | 3
O=C(C[C@H]1CC[C@H](NC(=O)c2ccncc2)[C@@H](CO)O1)NCC1CCCCC1 | 10 | x
C[C@@H]1CCCCO[C@@H](CN(C)C(=O)NC2CCCCC2)[C@H](C)CN([C@@H](C)CO)C(=O)c2cc(NC(=O)C3CCCCC3)ccc2O1 | -28 | 1
COc1ccc2c3c(n(C)c2c1)[C@H](CO)N(Cc1cc(F)ccc1F)CC31CCN(C(=O)C2CC2)CC1 | u | -6
CC(C)NC(=O)N1CC[C@@H]2[C@H]1c1cc(Br)ccc1N(C)[C@H]2CO | 6 | 3
C[C@H]1CN([C@@H](C)CO)C(=O)CCCn2cc(nn2)CO[C@@H]1CN(C)C(=O)Nc1ccc(N2CCCCC2)cc1 | -89*! | 0
COc1ccccc1CNC(=O)C[C@H]1CC[C@@H](NC(C)=O)[C@H](CO)O1 | 2 | 2
C[C@@H]1CCCCO[C@H](CN(C)C(=O)c2ccccc2)[C@@H](C)CN([C@@H](C)CO)C(=O)c2cc(NC(=O)Nc3ccc(C(F)(F)F)cc3)ccc2O1 | -92* | 2
CCCN(C)C[C@H]1Oc2ncc(C#Cc3ccc(OC)cc3)cc2C(=O)N([C@H](C)CO)C[C@H]1C | -84* | -5
CCC(=O)NC[C@H]1[C@H](c2ccc(C3=CCCC3)cc2)[C@@H](CO)N1C(=O)C1CC1 | -11 | -1
Fc1cccc(CN2C[C@@H]3N[C@H](C2)C3c2ccc(-c3ccccc3)cc2)c1 (some centres not stated) | 3 | -99*
CCCC#Cc1ccc([C@H]2[C@@H](CO)N3CCCCN(S(=O)(=O)Cc4ccccc4)C[C@@H]23)cc1 | -23 | 17
COc1ccc(C#Cc2ccc3c(c2)O[C@@H](CN(C)C(=O)NC2CCCCC2)[C@@H](C)CN([C@H](C)CO)S3(=O)=O)cc1 | -81* | 3
C[C@H]1CN([C@@H](C)CO)C(=O)c2c(c3ccccc3n2C)-c2ccccc2CO[C@H]1CN(C)S(=O)(=O)c1ccc(C(F)(F)F)cc1 | -91* | -5
COc1ccc(C#Cc2cnc3c(c2)C(=O)N([C@@H](C)CO)C[C@@H](C)[C@@H](CN(C)C(=O)c2ccccc2F)O3)cc1 | -65 | 3
CCCC(=O)N1CCC2(CC1)CN(Cc1ccccc1F)[C@H](CO)c1c2c2ccc(OC)cc2n1C | u | 2
C[C@H](CO)N1C[C@H](C)[C@H](CN(C)C(=O)C2CCCCC2)OCCCC[C@H](C)Oc2ccc(NC(=O)c3ccncc3)cc2C1=O | 54 | -3
COc1ccccc1S(=O)(=O)N(C)C[C@@H]1OCc2ccccc2-c2c(n(C)c3ccccc23)C(=O)N([C@@H](C)CO)C[C@H]1C | -62 | 12
CC(C)NC(=O)N(C)C[C@@H]1OCCCC[C@H](C)Oc2ccc(NC(=O)CCC(F)(F)F)cc2C(=O)N([C@@H](C)CO)C[C@H]1C | -2 | 1
Cc1noc(C)c1NC(=O)N(C)C[C@H]1OCCCC[C@@H](C)Oc2ccc(NC(=O)c3ccccc3)cc2C(=O)N([C@@H](C)CO)C[C@H]1C | -57 | x
Cc1ccc(S(=O)(=O)Nc2cccc3c2O[C@H](CN(C)Cc2ccc(C(=O)Nc4ccccc4N)cc2)[C@H](C)CN([C@H](C)CO)C3=O)cc1 | -85* | 8
C[C@H]1CN([C@@H](C)CO)C(=O)c2c(c3ccccc3n2C)-c2ccccc2CO[C@@H]1CN(C)S(=O)(=O)c1ccc([N+](=O)[O-])cc1 | -68 | 0
